Experimental findings from PubChem BioAssay AID652208 (Broad Institute, 2013) are described below.

Results with a measured potency or affinity are listed apart. A number with no mark means an inactive call.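 The calls were made as follows: active = Loss of cell signal with fitted half-effect dose at or below twice the top valid tested dose; inconclusive = Poor fit, or flat fit from -70 to -30 percent; inactive = Half-effect above limit, rising signal, or flat within 30 percent.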

This assay can be described thus: viability loss in HEK293T cells – cell-based, cherry-picks, cytotoxicity control for HIV Vif inhibitor project, dose response (AID 652208).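 Also: 0% = median neutral control wells and -100% = median staurosporine control wells.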 The following applies: CellTiter-Glo luminescence, 24 h; series mostly up to 26 µM; activity change, negative = cytotoxicity: at the top concentration.
In the case of `CCC(C)C(=O)Nn1c(C2CC2)nc2cc(OC)c(OC)cc2c1=O` (stereo not drawn), the “activity change, negative = cytotoxicity” value is -7.99%.
Turning to `CCOC(=O)C1(Cc2ccccc2)CCN(Cc2csc(C(C)=O)c2)CC1`, the “activity change, negative = cytotoxicity” value is -3.82%.
In the case of `O=C(CCN1CCOCC1)Nc1ccc(Cl)cc1` it was 0.037%; in that of `NS(=O)(=O)c1ccc(NC(=O)CCC(=O)N2CCOCC2)cc1`, 3.75%.
Consider `Cc1ccc(NC(=O)Cn2ncn3c(cc4ccccc43)c2=O)c(C)c1`, for which the “activity change, negative = cytotoxicity” value was -0.859%.
Consider `COc1ccc2cc(CCNS(=O)(=O)c3ccc(NC(C)=O)cc3)c(=O)[nH]c2c1`, for which the “activity change, negative = cytotoxicity” value is -0.974%.
Turning to `COc1ccc(CN2C3CCC2CC(NC(=O)c2cc(OC)c(OC)c(OC)c2)C3)cc1` (stereo not drawn), the “activity change, negative = cytotoxicity” value was -11.2%.
In the case of `CCn1c(SCc2nc3ccccc3c(=O)[nH]2)nc2ccccc2c1=O` it was -8.27%; in that of `COc1ccccc1C1C2=C(COC2=O)Nc2cc3c(cc21)OCO3` (stereo not drawn), -19.8%.
Under `Cc1ccc2c(c1)C1CN(C)CCC1N2S(=O)(=O)c1cccc(C(F)(F)F)c1` (stereo not drawn) stands -8.3%; under `CN(C)c1ccc(/C=C2\SC(=O)N(CCc3nnc(N)s3)C2=O)cc1`, -1.54%.
In the case of `COc1ccc2nc3ccccc3nc2c1NC(=O)c1ccc(Cl)cc1`, the “activity change, negative = cytotoxicity” value is 1.12%.
Regarding `O=C(NCc1cccnc1)NC1(C(F)(F)F)Oc2ccc(Cl)cc2O1` (stereo not drawn), the “activity change, negative = cytotoxicity” value is 0.018%.
Under `COc1cc(NC(=O)c2ccc(C)cc2C)ccc1NC(=O)c1cccs1` stands -17.1%; under `O=C1S/C(=C/c2ccc(N3CCOCC3)o2)C(=O)N1Cc1c(F)cccc1Cl`, -15.8%.
Take `CCC(C)n1c(-c2cccs2)nc2nc3ccccc3nc21` (stereo not drawn): the “activity change, negative = cytotoxicity” value was -14.9%.
Consider `COc1ccc(NC(=O)Cn2nnc(C(=O)Nc3ccccc3C)c2N)cc1`, for which the “activity change, negative = cytotoxicity” value is -3.75%.
As to `COc1cc(C(C)=O)ccc1OCC(=O)NCC1(N2CCCCC2)CCCCC1`, the “activity change, negative = cytotoxicity” value is -8.55%.
On to `COCc1cc(C)nc(SCC(=O)Nc2cccc3cccnc23)c1C#N`, for which the “activity change, negative = cytotoxicity” value is 7.55%.
Under `CN(C)c1ccc(/C=C/C(=O)c2ccc3c(c2)OCO3)cc1` stands -23.4%; under `O=c1[nH]c(=O)n(Cc2ccco2)c2c1C(C(F)(F)F)(C(F)(F)F)N=C(c1ccco1)N2`, -3.38%; under `CCN1CCc2c(sc(N)c2C(N)=O)C1`, 0.158%.
Under `COc1cc(C(=O)NCCc2cn3ccc(C)cc3n2)cc(OC)c1OC` stands 4.46%; under `C=CCNc1sc(C(=O)c2ccc(Br)s2)c(N)c1C#N`, -3.79%; under `COc1ccc(S(=O)(=O)N2c3cc(Cl)ccc3Oc3nc4ccccc4nc32)cc1`, -16%.
Under `CC(=O)Nc1ccc(S(=O)(=O)N2c3ccccc3C(C)=CC2(C)C)cc1` stands -16.1%.
Regarding `CCOC(=O)C1(Cc2cccc(OC)c2)CCN(CCO)CC1`, the “activity change, negative = cytotoxicity” value is -13.8%.
In the case of `O=C(c1ccc(Cl)c(Cl)c1)N(Cc1ccco1)c1ccc(O)cc1` it was -6.38%; in that of `O=C1/C(=C/c2ccc(N3CCCC3)cc2)NC(=S)N1C1CC1`, 3.52%.
In the case of `CCC(=O)N(CCC1(C(C)C)CCOC(C)(C)C1)Cc1ccco1` (stereo not drawn) it was -3.81%; in that of `COc1ccc(NC(=O)C2(C)Cc3c(-c4cccc(NC(C)=O)c4)ccnc3O2)cn1` (stereo not drawn), -11.7%; in that of `CC(=O)Nc1ccc(-c2ccnc3c2CC(C(=O)NCc2ccccc2)O3)cc1` (stereo not drawn), -9.05%.
For `Cc1ccc(Nc2nc(N)nc(CSc3nnc(-c4ccncc4)o3)n2)cc1`, the “activity change, negative = cytotoxicity” value was -4.38%.
With `O=C(c1ccc2c(c1)OCO2)N(CC1CCCO1)C1(C(=O)NC2CCCC2)CCCCC1` (stereo not drawn), the “activity change, negative = cytotoxicity” value is -18.2%.
Take `CCC(=O)Nc1ccc(-c2nnc(SCc3ccc(C(=O)Nc4nccs4)cc3)n2CC)cc1`: the “activity change, negative = cytotoxicity” value was -3.47%.
Under `CCCCN1C(=O)/C(=C/C=C2\Oc3ccccc3N2CC)SC1=S` stands -20.3%; under `O=C(O)c1ccc(-c2nc(-c3cccc(C(F)(F)F)c3)cs2)cc1`, -7.98%; under `CCOc1ccc2c(C)c(C(=O)O)oc2c1OCC`, 0.912%.
